{
  "source": "the supplement of paper PMC7366291",
  "note": "Where a name gives a salt, the structure may show the parent alone. ± gives the standard deviation of the averaged measurements.",
  "data": [
    {"system": "Danio rerio Tg(wt1b:EGFP) embryo, pronephros", "assay": "pronephric angle neck segment to proximal convoluted tubule (mean of left and right), fold change vs DMSO control; higher = larger pronephric angle", "conditions": "25 µM; exposure: 24-48 hpf", "outline": "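Features are reported as fold changes against the mean of same-day DMSO-treated embryos. Before that, values more than 2 SD away from the feature mean were excluded. The embryos, dechorionated Tg(wt1b:EGFP) zebrafish, had been exposed from 24 to 48 hpf at 28.5°C to 25 μM compound in 0.5% DMSO in HEPES-buffered E3 with 0.003% PTU, and distances and angles came from 16 manually set points on maximum projections of dorsal pronephros images in Fiji.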", "values": [
      {"smiles": "CN1CCN(CCCN2c3ccccc3Sc3ccc(C(F)(F)F)cc32)CC1", "note": "[Trifluoperazine dihydrochloride]", "pronephric angle neck segment": "0.9555 ± 0.0078"},
      {"smiles": "CC1(C)S[C@@H]2[C@H](NC(=O)[C@H](N)c3ccc(O)cc3)C(=O)N2[C@H]1C(=O)O", "note": "[Amoxicillin]", "pronephric angle neck segment": "1.04 ± 0.074"},
      {"smiles": "NC(=O)N1c2ccccc2CC(=O)c2ccccc21", "note": "[Oxcarbazepine]", "pronephric angle neck segment": "0.9454 ± 0.0088"},
      {"smiles": "O=C1c2ccccc2C(=O)C1c1ccccc1", "note": "[Phenindione]", "pronephric angle neck segment": "0.919 ± 0.013"},
      {"smiles": "CC(=O)[C@H]1CC[C@H]2[C@@H]3CC=C4C[C@@H](O)CC[C@]4(C)[C@H]3CC[C@]12C", "note": "[Pregnenolone]", "pronephric angle neck segment": "0.999 ± 0.16"},
      {"smiles": "CN1CCN(CC(=O)N2c3ccccc3C(=O)Nc3cccnc32)CC1", "note": "[Pirenzepine dihydrochloride]", "pronephric angle neck segment": "1.03 ± 0.059"},
      {"smiles": "COCC1=C(C(=O)OC(C)OC(=O)OC(C)C)N2C(=O)[C@@H](NC(=O)/C(=N\\OC)c3csc(N)n3)[C@H]2SC1", "note": "(stereo not given in full) [Cefpodoxime proxetil]", "pronephric angle neck segment": "1.05 ± 0.054"},
      {"smiles": "CC(C)OC(=O)CCC/C=C\\C[C@@H]1[C@@H](CC[C@@H](O)CCc2ccccc2)[C@H](O)C[C@@H]1O", "note": "[Latanoprost]", "pronephric angle neck segment": "1.02 ± 0.013"},
      {"smiles": "CN(C/C=C/c1ccccc1)Cc1cccc2ccccc12", "note": "[Naftifine hydrochloride]", "pronephric angle neck segment": "0.982 ± 0.078"},
      {"smiles": "C#C[C@]1(OC(C)=O)CC[C@H]2[C@@H]3CCC4=C[C@@H](OC(C)=O)CC[C@@H]4[C@H]3CC[C@@]21C", "note": "[Ethynodiol diacetate]", "pronephric angle neck segment": "1.13 ± 0.057"},
      {"smiles": "CN(C)CCC(c1ccc(Cl)cc1)c1ccccn1", "note": "(stereo not given) [Chlorpheniramine maleate]", "pronephric angle neck segment": "0.969 ± 0.0027"},
      {"smiles": "COc1cc([C@@H]2c3cc4c(cc3[C@@H](O[C@@H]3O[C@@H]5CO[C@@H](C)O[C@H]5[C@H](O)[C@H]3O)[C@H]3COC(=O)[C@H]23)OCO4)cc(OC)c1O", "note": "[Etoposide]", "pronephric angle neck segment": "0.982 ± 0.013"},
      {"smiles": "CCC[C@H](N[C@@H](C)C(=O)N1[C@H](C(=O)O)C[C@@H]2CCCC[C@@H]21)C(=O)OCC", "note": "[Perindopril]", "pronephric angle neck segment": "0.98 ± 0.026"},
      {"smiles": "CC(=O)O[C@]1(C(C)=O)CC[C@H]2[C@@H]3C=C(C)C4=CC(=O)CC[C@@H]4[C@H]3CC[C@@]21C", "note": "[Nomegestrol acetate]", "pronephric angle neck segment": "1.131 ± 0.0084"},
      {"smiles": "Fc1ccc([C@@H]2CCNC[C@H]2COc2ccc3c(c2)OCO3)cc1", "note": "[Paroxetine Hydrochloride]", "pronephric angle neck segment": "0.9885 ± 0.0011"},
      {"smiles": "O=C(O)Cc1sc(-c2ccccc2)nc1-c1ccc(Cl)cc1", "note": "[Fentiazac]", "pronephric angle neck segment": "1.75 ± 0.059"},
      {"smiles": "Clc1ccc2c(c1)C(N1CCNCC1)=Nc1ccccc1O2", "note": "[Amoxapine]", "pronephric angle neck segment": "1.02 ± 0.039"},
      {"smiles": "CC[C@H]1OC(=O)[C@H](C)[C@@H](O[C@H]2C[C@@](C)(OC)[C@@H](O)[C@H](C)O2)[C@H](C)[C@@H](O[C@@H]2O[C@H](C)C[C@H](N(C)C)[C@H]2O)[C@](C)(O)C[C@@H](C)[C@@H]2N[C@@H](COCCOC)O[C@H]([C@H]2C)[C@]1(C)O", "note": "[Dirithromycin]", "pronephric angle neck segment": "0.981 ± 0.065"},
      {"smiles": "CCOC(=O)[N-]c1c[n+](N2CCOCC2)no1", "note": "[Molsidomine]", "pronephric angle neck segment": "0.982 ± 0.013"},
      {"smiles": "NC[C@@H]1O[C@H](O[C@H]2[C@@H](O)[C@H](O[C@@H]3[C@@H](O)[C@H](N)C[C@H](N)[C@H]3O[C@H]3O[C@H](CO)[C@@H](O)[C@H](O)[C@H]3N)O[C@@H]2CO)[C@H](N)[C@@H](O)[C@@H]1O", "note": "[Paromomycin sulfate]", "pronephric angle neck segment": "0.99 ± 0.051"},
      {"smiles": "CN(C)CCC(c1ccccc1)c1ccccn1", "note": "(stereo not given) [Pheniramine maleate]", "pronephric angle neck segment": "0.9206 ± 0.0039"},
      {"smiles": "O=C(O)COC(=O)Cc1ccccc1Nc1c(Cl)cccc1Cl", "note": "[Aceclofenac]", "pronephric angle neck segment": "1.24 ± 0.15"},
      {"smiles": "CCN(CC)CCCC(C)Nc1ccnc2cc(Cl)ccc12", "note": "(stereo not given) [Chloroquine diphosphate]", "pronephric angle neck segment": "0.991 ± 0.019"},
      {"smiles": "COc1ccc(C(=O)NCc2cccnc2)cc1C(=O)NCc1cccnc1", "note": "[Picotamide monohydrate]", "pronephric angle neck segment": "0.991 ± 0.0099"},
      {"smiles": "CCN(Cc1ccncc1)C(=O)C(CO)c1ccccc1", "note": "(stereo not given) [Tropicamide]", "pronephric angle neck segment": "0.987 ± 0.052"},
      {"smiles": "Cc1c(C)c2c(c(C)c1O)CCC(C)(C(=O)O)O2", "note": "(stereo not given) [Trolox]", "pronephric angle neck segment": "1 ± 0.014"},
      {"smiles": "C#CCN[C@@H]1CCc2ccccc21", "note": "[Rasagiline]", "pronephric angle neck segment": "0.972 ± 0.021"},
      {"smiles": "CNC(=C[N+](=O)[O-])NCCSCc1csc(CN(C)C)n1", "note": "[Nizatidine]", "pronephric angle neck segment": "1.01 ± 0.043"},
      {"smiles": "C[C@](N)(Cc1ccc(O)c(O)c1)C(=O)O", "note": "[Methyldopa (L,-)]", "pronephric angle neck segment": "1.001 ± 0.0027"},
      {"smiles": "CNc1ncnc2c1ncn2[C@@H]1O[C@H](CO)[C@@H](O)[C@H]1O", "note": "[N6-methyladenosine]", "pronephric angle neck segment": "1.01 ± 0.065"},
      {"smiles": "Nc1ccc(S(=O)(=O)c2ccc(N)cc2)cc1", "note": "[Dapsone]", "pronephric angle neck segment": "1.14 ± 0.042"},
      {"smiles": "CC(C)C(=O)c1c(C(C)C)nn2ccccc12", "note": "[Ibudilast]", "pronephric angle neck segment": "1.01 ± 0.036"},
      {"smiles": "OC(CCN1CCCC1)(c1ccccc1)C1CCCCC1", "note": "(stereo not given) [Procyclidine hydrochloride]", "pronephric angle neck segment": "0.954 ± 0.035"},
      {"smiles": "C=C1c2c(Cl)ccc(O)c2C(=O)C2=C(O)[C@]3(O)C(=O)C(C(N)=O)=C(O)[C@@H](N(C)C)[C@@H]3[C@@H](O)[C@H]12.O=C(O)c1cc(S(=O)(=O)O)ccc1O", "note": "[Meclocycline sulfosalicylate]", "pronephric angle neck segment": "0.9562 ± 0.0078"},
      {"smiles": "CCOC(=O)[C@H](CCc1ccccc1)N[C@@H](C)C(=O)N1Cc2ccccc2C[C@H]1C(=O)O", "note": "[Quinapril hydrochloride]", "pronephric angle neck segment": "0.99 ± 0.015"},
      {"smiles": "O=C(Nc1ccc([N+](=O)[O-])cc1Cl)c1cc(Cl)ccc1O", "note": "[Niclosamide]", "pronephric angle neck segment": "1.26 ± 0.093"},
      {"smiles": "COc1ccc2c(c1)c(CC(=O)O)c(C)n2C(=O)c1ccc(Cl)cc1", "note": "[Indomethacin]", "pronephric angle neck segment": "1.62 ± 0.03"},
      {"smiles": "COc1cc(N)c(Cl)cc1C(=O)NC1CCN(Cc2ccccc2)CC1", "note": "[Clebopride maleate]", "pronephric angle neck segment": "0.912 ± 0.027"},
      {"smiles": "NCCC[C@H](N)CC(=O)N[C@H]1CNC(=O)[C@H]([C@H]2C[C@H](O)NC(N)=N2)NC(=O)/C(=C/NC(N)=O)NC(=O)[C@H](CO)NC(=O)[C@H](CO)NC1=O", "note": "[Viomycin sulfate]", "pronephric angle neck segment": "1.07 ± 0.088"},
      {"smiles": "O=C(O)c1cc(=O)c2c(OCC(O)COc3cccc4oc(C(=O)O)cc(=O)c34)cccc2o1", "note": "[Cromolyn disodium salt]", "pronephric angle neck segment": "1.0048 ± 0.00061"}
    ]}
  ]
}
